Experimental data published in PubChem BioAssay AID1159580 (chemical genetic matrix, 2015).
Values joined by “and” are separate entries in the source; they are usually repeats but may differ in a detail not shown here. Equal values may be shown once. Among all 5,500 compounds or so, about 2,000 (36%) were called active. About 18% were inconclusive and are not listed. Cut-off read from the data, not from the text of the source: active = normalized growth mostly below about 0.91 (no sharp cut-off); inconclusive = no clear call, values can overlap the other calls; inactive = mostly above about 0.92. The list shows a part of the results.

Assay: chemical genetic growth profiling, strain panel (AID 1159580);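 note: tested at 20 µM; growth read once vehicle control cultures reached saturation at 30 °C; 1 = growth at the plate median or of vehicle wells; lower values mean less growth of the strain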
Settings: S. cerevisiae deletion strains, growth OD

Measured: normalized growth

C[C@@H]1O[C@@H](O[C@H]2[C@@H](Oc3cc(O)c4c(c3)O[C@H](c3ccc(O)cc3)CC4=O)O[C@H](CO)[C@@H](O)[C@@H]2O)[C@H](O)[C@H](O)[C@H]1O
inactive: locus YAL013W, strain DEP1, stronger effect = lower value 1 | locus YAL021C, strain ccr4, stronger effect = lower value 0.969 | locus YAL026C, strain drs2, stronger effect = lower value 0.977 | locus YAL030W, strain snc1, stronger effect = lower value 0.956 | locus YBL061C, strain skt5, stronger effect = lower value 0.96 | locus YBR009C, strain hhf1, stronger effect = lower value 0.971 | locus YBR021W, strain FUR4, stronger effect = lower value 1.02 | locus YBR023C, strain chs3, stronger effect = lower value 0.978 | locus YBR171W, strain sec66, stronger effect = lower value 0.977 | locus YBR229C, strain ROT2, stronger effect = lower value 0.956 | locus YBR231C, strain swc5, stronger effect = lower value 0.97 | locus YBR279W, strain paf1, stronger effect = lower value 0.975 | locus YCL011C, strain gbp2, stronger effect = lower value 0.957 | locus YCL016C, strain dcc1, stronger effect = lower value 0.972 | locus YCL029C, strain bik1, stronger effect = lower value 0.991 | locus YCL061C, strain MRC1, stronger effect = lower value 0.985 | locus YCL069W, strain vba3, stronger effect = lower value 0.97 | locus YCR088W, strain abp1, stronger effect = lower value 0.979 | locus YDL005C, strain med2, stronger effect = lower value 0.967 | locus YDL035C, strain GPR1, stronger effect = lower value 0.996 | locus YDL040C, strain nat1, stronger effect = lower value 0.981 | locus YDL074C, strain BRE1, stronger effect = lower value 0.975 | locus YDL101C, strain DUN1, stronger effect = lower value 0.977 | locus YDL134C, strain PPH21, stronger effect = lower value 0.956 | locus YDL185W, strain tfp1, stronger effect = lower value 0.992 | locus YDL192W, strain arf1, stronger effect = lower value 0.995 | locus YDR001C, strain nth1, stronger effect = lower value 0.954 | locus YDR069C, strain doa4, stronger effect = lower value 0.97 | locus YDR101C, strain arx1, stronger effect = lower value 0.997 | locus YDR137W, strain rgp1, stronger effect = lower value 0.983 | locus YDR150W, strain NUM1, stronger effect = lower value 0.977 | locus YDR159W, strain sac3, stronger effect = lower value 0.978 | locus YDR162C, strain NBP2, stronger effect = lower value 0.992 | locus YDR195W, strain ref2 0.956 | locus YDR297W, strain sur2, stronger effect = lower value 0.984 | locus YDR318W, strain mcm21, stronger effect = lower value 0.994 | locus YDR334W, strain swr1, stronger effect = lower value 0.942 | locus YDR335W, strain msn5, stronger effect = lower value 0.969 | locus YDR388W, stronger effect = lower value 1 | locus YDR392W, strain spt3, stronger effect = lower value 0.934 | locus YDR502C, strain sam2, stronger effect = lower value 1 | locus YEL003W, strain gim4, stronger effect = lower value 0.967 | locus YEL037C, strain rad23, stronger effect = lower value 0.966 | locus YEL061C, strain CIN8 (second series), stronger effect = lower value 0.964 | locus YEL061C, strain CIN8, stronger effect = lower value 1 | locus YER015W, strain faa2, stronger effect = lower value 0.959 | locus YER016W, strain bim1, stronger effect = lower value 0.971 | locus YER110C, stronger effect = lower value 0.986 | locus YER111C, strain swi4, stronger effect = lower value 0.983 | locus YER155C, strain BEM2 (second series), stronger effect = lower value 0.972 | locus YER155C, strain BEM2, stronger effect = lower value 1.01 | locus YER167W, strain BCK2, stronger effect = lower value 1 | locus YFR010W, strain ubp6, stronger effect = lower value 0.954 | locus YGL078C, strain dbp3, stronger effect = lower value 0.991 | locus YGL086W, strain mad1, stronger effect = lower value 0.998 | locus YGL167C, strain pmr1, stronger effect = lower value 0.977 | locus YGL173C, strain kem1, stronger effect = lower value 0.946 | locus YGL227W, strain vid30, stronger effect = lower value 0.975 | locus YGL240W, strain doc1, stronger effect = lower value 0.991 | locus YGL248W, strain PDE1, stronger effect = lower value 0.979 | locus YGL253W, strain hxk2, stronger effect = lower value 0.977 | locus YGR078C, strain PAC10, stronger effect = lower value 0.987 | locus YGR135W, strain pre9, stronger effect = lower value 1 | locus YGR229C, strain SMI1, stronger effect = lower value 0.987 | locus YGR252W, strain gcn5, stronger effect = lower value 0.991 | locus YHR013C, strain ard1, stronger effect = lower value 0.943 | locus YHR027C, strain rpn1, stronger effect = lower value 0.959 | locus YHR030C, strain SLT2, stronger effect = lower value 0.99 and 1 | locus YHR079C, strain IRE1 (second series), stronger effect = lower value 0.999 | locus YHR079C, strain IRE1, stronger effect = lower value 0.989 | locus YHR094C, strain hxt1, stronger effect = lower value 0.996 | locus YHR129C, strain ARP1, stronger effect = lower value 0.993 | locus YHR142W, strain chs7, stronger effect = lower value 0.921 | locus YHR200W, strain rpn10, stronger effect = lower value 1 | locus YIL066C, strain RNR3, stronger effect = lower value 0.976 | locus YIL073C, strain SPO22, stronger effect = lower value 0.946 | locus YIL125W, strain kgd1, stronger effect = lower value 0.999 | locus YIR030C, strain dcg1, stronger effect = lower value 0.986 | locus YJL092W, strain hpr5, stronger effect = lower value 0.967 | locus YJL095W, strain BCK1 (second series), stronger effect = lower value 0.968 | locus YJL095W, strain BCK1, stronger effect = lower value 0.998 and 1 | locus YJL115W, strain asf1, stronger effect = lower value 0.938 | locus YJL129C, strain trk1, stronger effect = lower value 0.939 | locus YJL134W, strain LCB3, stronger effect = lower value 0.985 | locus YJL154C, strain vps35, stronger effect = lower value 0.961 | locus YJL164C, strain tpk1, stronger effect = lower value 0.98 | locus YJL166W, strain qcr8, stronger effect = lower value 0.977 | locus YJL168C, strain set2, stronger effect = lower value 1 | locus YJL187C, strain SWE1 (second series), stronger effect = lower value 0.968 | locus YJL187C, strain SWE1, stronger effect = lower value 0.974 | locus YJR043C, strain POL32, stronger effect = lower value 0.995 | locus YJR066W, strain TOR1, stronger effect = lower value 0.926
